Assay results: PubChem BioAssay (Tox21)
Inconclusive results are not listed. Calls of active or inactive are those of the source. Unless noted, calls follow the shape of the dose curve; as a rule, active = well fitted curve in the direction sought with a large enough effect in the repeat runs; inconclusive = weak or mixed curves; inactive = flat fitted curve, though single readings scatter.

Assays:
[1] = qHTS assay to test for compound auto fluorescence at 535 nm (green) in HEK293 cells (AID 720680)
[2] = qHTS assay to test for compound auto fluorescence at 460 nm (blue) in HEK293 cell free culture (AID 720681)
Procedure, shortened: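 Blue fluorescence (Ex 405/Em 460 nm, triamterene-equivalent) was read immediately after pin transfer of compound or DMSO into medium (DMEM, 10% FBS) without cells.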

[3] = qHTS assay to test for compound auto fluorescence at 535 nm (green) in HEK293 cell free culture (AID 720682)
Procedure, shortened: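 Using fluorescein as calibrant, autofluorescence was quantified at 485/535 nm in cell-free DMEM containing 10% FBS after pintool addition of compound or vehicle.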

[4] = qHTS assay to test for compound auto fluorescence at 590 nm (red) in HEK293 cell free culture (AID 720683)
Procedure, shortened: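 Red-channel autofluorescence of compounds in culture medium (DMEM, 10% FBS), no cells, measured at 540/590 nm. Rose Bengal sodium is the reference fluorophore for equivalence.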

[5] = qHTS assay to test for compound auto fluorescence at 590 nm (red) in HepG2 cell free culture (AID 720684)
Procedure, shortened: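 Cell-free; medium MEM + 10% FBS; compound or DMSO added by pintool; read Ex 540/Em 590 nm; Rose Bengal sodium as red reference fluorophore.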

[6] = qHTS assay to test for compound auto fluorescence at 460 nm (blue) in HepG2 cell free culture (AID 720685)
Procedure, shortened: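 Cell-free plates of MEM plus 10% FBS received 23 nL compound or DMSO vehicle; blue-channel (405/460 nm) intensity scored against triamterene as reference fluorophore.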

[7] = qHTS assay to test for compound auto fluorescence at 535 nm (green) in HepG2 cell free culture (AID 720686)
[8] = qHTS assay to test for compound auto fluorescence at 460 nm (blue) in HepG2 cells (AID 720687)
Procedure, shortened: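 Blue-channel autofluorescence (Ex/Em 405/460 nm, triamterene-equivalent) was measured after 1 hr compound exposure at 37 C, 5% CO2. Cells were HepG2, plated overnight at 37 C in MEM plus 10% FBS.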

[9] = target: Glucocorticoid receptor (Homo sapiens) (UniProt P04150); assay: qHTS assay to identify small molecule agonists of the glucocorticoid receptor (GR) signaling pathway (AID 720691; active = well fitted activation curve with a large enough effect in the signal ratio in the repeat runs, not every such curve was filed as active; the % refers to the signal ratio)
Procedure, shortened: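 A HeLa cervical cancer line expressing GR and a glucocorticoid response element-driven beta-lactamase gene is treated with compounds for 18 h; LiveBLAzer B/G FRET substrate is then applied and fluorescence read.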
% is scaled to controls: 0 for no effect and ±100 for the full control effect.

Sequence of Glucocorticoid receptor (Homo sapiens) (P04150 whole entry, looked up): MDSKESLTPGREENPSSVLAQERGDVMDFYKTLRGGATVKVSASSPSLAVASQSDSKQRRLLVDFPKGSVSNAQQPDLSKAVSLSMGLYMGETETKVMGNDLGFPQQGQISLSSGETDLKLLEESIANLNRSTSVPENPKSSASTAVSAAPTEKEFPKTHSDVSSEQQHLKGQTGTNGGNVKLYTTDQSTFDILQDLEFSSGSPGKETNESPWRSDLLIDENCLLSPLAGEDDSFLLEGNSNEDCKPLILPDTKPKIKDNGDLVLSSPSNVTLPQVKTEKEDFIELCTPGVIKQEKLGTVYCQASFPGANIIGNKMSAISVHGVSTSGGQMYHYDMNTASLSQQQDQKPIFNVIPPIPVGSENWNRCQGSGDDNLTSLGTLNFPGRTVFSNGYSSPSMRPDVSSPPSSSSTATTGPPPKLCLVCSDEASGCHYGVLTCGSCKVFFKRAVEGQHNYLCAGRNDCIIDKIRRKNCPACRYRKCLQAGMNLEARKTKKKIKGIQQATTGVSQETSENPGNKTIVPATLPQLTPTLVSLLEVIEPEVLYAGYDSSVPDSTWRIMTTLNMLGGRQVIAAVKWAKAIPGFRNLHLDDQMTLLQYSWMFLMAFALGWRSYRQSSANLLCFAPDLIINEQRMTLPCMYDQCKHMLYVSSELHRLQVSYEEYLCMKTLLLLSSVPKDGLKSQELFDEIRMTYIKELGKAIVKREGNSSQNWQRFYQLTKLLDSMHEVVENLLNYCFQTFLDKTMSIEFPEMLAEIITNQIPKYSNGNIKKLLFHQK

CCOP(=S)(OCC)Oc1cc(Cl)c(Br)cc1Cl
inactive: outcome [1] | outcome [2] | outcome [3] | outcome [4] | outcome [5] | outcome [6] | outcome [7] | outcome [8]

CCN(C)N=O
inactive: outcome [1] | outcome [2] | outcome [3] | outcome [4] | outcome [5] | outcome [6] | outcome [7] | outcome [8]

COCCOCCO
inactive: outcome [1] | outcome [2] | outcome [3] | outcome [4] | outcome [5] | outcome [6] | outcome [7]

CC1(C)CCC(Cc2ccc(Cl)cc2)C1(O)Cn1cncn1 (stereo not drawn)
inactive: outcome [1] | outcome [2] | outcome [3] | outcome [4] | outcome [5] | outcome [6] | outcome [7] | outcome [8]

CCCN(CC1CC1)c1c([N+](=O)[O-])cc(C(F)(F)F)cc1[N+](=O)[O-]
inactive: outcome [1] | outcome [2] | outcome [3] | outcome [4] | outcome [5] | outcome [6] | outcome [7] | outcome [8] | outcome [9]

COP(=S)(OC)Oc1ccc([N+](=O)[O-])cc1Cl
inactive: outcome [1] | outcome [2] | outcome [3] | outcome [4] | outcome [5] | outcome [6] | outcome [7] | outcome [8] | outcome [9]

CCCCCCCCOC(=O)c1ccc(C(=O)OCCCCCCCC)c(C(=O)OCCCCCCCC)c1
inactive: outcome [1] | outcome [2] | outcome [3] | outcome [4] | outcome [5] | outcome [6] | outcome [7] | outcome [8] | outcome [9]

CN1[C@@H]2CC[C@H]1CC(OC(=O)c1cc(Cl)cc(Cl)c1)C2 (stereo partly drawn)
inactive: outcome [1] | outcome [2] | outcome [3] | outcome [4] | outcome [5] | outcome [6] | outcome [7] | outcome [8] | outcome [9]

Nc1nc(=S)[nH][nH]1
inactive: outcome [1] | outcome [2] | outcome [3] | outcome [4] | outcome [5] | outcome [6] | outcome [7] | outcome [8] | outcome [9]

NC(=O)C(Cl)(Cl)Cl
inactive: outcome [1] | outcome [2] | outcome [3] | outcome [4] | outcome [5] | outcome [6] | outcome [7] | outcome [8]

O=C(CBr)c1ccccc1
inactive: outcome [1] | outcome [2] | outcome [3] | outcome [4] | outcome [5] | outcome [6] | outcome [7] | outcome [8] | outcome [9]

O=C(NC(=O)c1c(F)cccc1F)Nc1cc(Cl)c(Oc2ncc(C(F)(F)F)cc2Cl)c(Cl)c1
inactive: outcome [1] | outcome [2] | outcome [3] | outcome [4] | outcome [5] | outcome [6] | outcome [7] | outcome [8] | outcome [9]

Brc1ccc(Oc2ccccc2)cc1
inactive: outcome [1] | outcome [2] | outcome [3] | outcome [4] | outcome [5] | outcome [6] | outcome [7] | outcome [8] | outcome [9]

CCOC(=O)COc1cc(-c2nn(C)c(OC(F)F)c2Cl)c(F)cc1Cl
inactive: outcome [1] | outcome [2] | outcome [3] | outcome [4] | outcome [5] | outcome [6] | outcome [7] | outcome [8] | outcome [9]

CCOS(C)(=O)=O
inactive: outcome [1] | outcome [2] | outcome [3] | outcome [4] | outcome [5] | outcome [6] | outcome [7] | outcome [8]

CC(C)(C)c1cc([N+](=O)[O-])cc([N+](=O)[O-])c1O
inactive: outcome [1] | outcome [2] | outcome [3] | outcome [4] | outcome [5] | outcome [6] | outcome [7] | outcome [8] | outcome [9]

C=CC(=O)OC
inactive: outcome [1] | outcome [2] | outcome [3] | outcome [4] | outcome [5] | outcome [6] | outcome [7] | outcome [8]

NNC(=O)c1cccnc1
inactive: outcome [1] | outcome [2] | outcome [3] | outcome [4] | outcome [5] | outcome [6] | outcome [7] | outcome [8] | outcome [9]

COC(=O)C(C)N(C(=O)Cc1ccccc1)c1c(C)cccc1C (stereo not drawn)
inactive: outcome [1] | outcome [2] | outcome [3] | outcome [4] | outcome [5] | outcome [6] | outcome [7] | outcome [8] | outcome [9]

O=C1C(=O)c2cccc3cccc1c23
inactive: outcome [1] | outcome [2] | outcome [3] | outcome [4] | outcome [5] | outcome [6] | outcome [7] | outcome [8]

O=NN1CCCCCC1
inactive: outcome [1] | outcome [2] | outcome [3] | outcome [4] | outcome [5] | outcome [6] | outcome [7] | outcome [8] | outcome [9]

C=CCCl
inactive: outcome [1] | outcome [2] | outcome [3] | outcome [4] | outcome [5] | outcome [6] | outcome [7] | outcome [8] | outcome [9]

CNP(=O)(OC)Oc1ccc(C(C)(C)C)cc1Cl (stereo not drawn)
inactive: outcome [1] | outcome [2] | outcome [3] | outcome [4] | outcome [5] | outcome [6] | outcome [7] | outcome [8] | outcome [9]

COC(=O)C(Br)CBr (stereo not drawn)
inactive: outcome [1] | outcome [2] | outcome [3] | outcome [4] | outcome [5] | outcome [6] | outcome [7] | outcome [8] | outcome [9]

Clc1ccc(C(OCCN2CCCCC2)c2ccccc2)cc1 (stereo not drawn)
inactive: fluorescence, % of fluorescein [1] -0.14% [at 18.6 µM] | fluorescence, % of fluorescent control [2] -0.141% [at 18.6 µM] | activity change [3] -0.263% [at 18.6 µM] | fluorescence, % of fluorescent control [4] 0.321% [at 18.6 µM] | fluorescence, % of Rose Bengal [5] 0.0745% [at 18.6 µM] | fluorescence, % of fluorescent control [6] 0.0001% [at 18.6 µM] | fluorescence, % of fluorescein control [7] -0.0362% [at 18.6 µM] | fluorescence, % of fluorescent control [8] 0.1% [at 18.6 µM] | outcome [9]

CCCCCC[N+](=O)[O-]
inactive: outcome [1] | outcome [2] | outcome [3] | outcome [4] | outcome [5] | outcome [6] | outcome [7] | outcome [8] | outcome [9]

Cc1ccc(-c2c(Cl)nc(C#N)n2S(=O)(=O)N(C)C)cc1
inactive: outcome [1] | outcome [2] | outcome [3] | outcome [4] | outcome [5] | outcome [6] | outcome [7] | outcome [8] | outcome [9]

CCOP(=S)(OCC)SCSCC
inactive: outcome [1] | outcome [2] | outcome [3] | outcome [4] | outcome [5] | outcome [6] | outcome [7] | outcome [8] | outcome [9]
